Measured values taken from ChEMBL document CHEMBL4808148, “HDAC6 screening dataset using tau-based substrate in an enzymatic assay yields selective inhibitors and activators” (2021).
In all, about 5,600 compounds went through this assay and about 390 (7%) showed an effect of 50% or more. For the sample, strong results were picked, then their nearest neighbours and some compounds at random. Non-standard residues stand in square brackets, D forms with d. Residues, ends and D or L forms follow the SMILES beside them.

Tests used:
[1] = biological target: T1, Protein deacetylase HDAC6 (Homo sapiens) (UniProt Q9UBN7); conditions: at 10 µM
T1 sequence (whole entry): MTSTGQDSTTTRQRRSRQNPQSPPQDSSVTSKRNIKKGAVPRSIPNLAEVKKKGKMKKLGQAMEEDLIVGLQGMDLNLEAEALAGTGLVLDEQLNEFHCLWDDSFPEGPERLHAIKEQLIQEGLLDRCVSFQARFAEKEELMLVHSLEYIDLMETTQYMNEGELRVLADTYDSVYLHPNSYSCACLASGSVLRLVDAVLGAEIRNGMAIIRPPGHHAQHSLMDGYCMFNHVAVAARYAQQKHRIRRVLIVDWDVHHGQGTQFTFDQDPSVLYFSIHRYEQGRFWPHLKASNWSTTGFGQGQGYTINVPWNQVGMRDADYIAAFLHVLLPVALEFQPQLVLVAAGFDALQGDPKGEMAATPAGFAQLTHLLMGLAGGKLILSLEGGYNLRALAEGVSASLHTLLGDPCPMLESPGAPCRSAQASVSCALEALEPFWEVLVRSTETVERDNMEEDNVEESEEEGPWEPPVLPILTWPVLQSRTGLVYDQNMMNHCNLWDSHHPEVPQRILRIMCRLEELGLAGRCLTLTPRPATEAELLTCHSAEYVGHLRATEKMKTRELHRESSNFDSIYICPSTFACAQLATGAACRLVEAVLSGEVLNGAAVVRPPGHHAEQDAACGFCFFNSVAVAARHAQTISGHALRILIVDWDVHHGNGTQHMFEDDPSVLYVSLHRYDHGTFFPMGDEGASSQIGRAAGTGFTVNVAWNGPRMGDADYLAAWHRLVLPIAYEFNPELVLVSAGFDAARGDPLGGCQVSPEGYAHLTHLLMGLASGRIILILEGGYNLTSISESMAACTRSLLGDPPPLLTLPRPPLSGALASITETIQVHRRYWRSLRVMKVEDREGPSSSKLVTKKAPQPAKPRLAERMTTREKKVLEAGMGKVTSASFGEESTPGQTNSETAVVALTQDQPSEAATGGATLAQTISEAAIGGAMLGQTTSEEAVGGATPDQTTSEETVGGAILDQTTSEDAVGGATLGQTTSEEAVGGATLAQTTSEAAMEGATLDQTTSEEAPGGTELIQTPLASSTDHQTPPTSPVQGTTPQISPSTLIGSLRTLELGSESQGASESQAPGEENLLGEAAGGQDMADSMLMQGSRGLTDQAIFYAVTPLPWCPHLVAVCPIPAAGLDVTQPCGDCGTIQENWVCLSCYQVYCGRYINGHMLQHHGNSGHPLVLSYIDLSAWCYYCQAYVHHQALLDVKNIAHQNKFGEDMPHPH

[2] = biological target: Protein deacetylase HDAC6 (Homo sapiens) (UniProt Q9UBN7); conditions: at 10 µM; remark: listed apart in the source

Molecule	inhibition [1]	inhibition [2]
CCCN[C@H]1CCc2nc(N)sc2C1	14.3%	–
Cc1cccc(Nc2nc(-c3ccncc3)cs2)c1	91.1%	–
COc1ccc2[nH]c(C(=O)c3ccccc3)cc2c1	109%	–
O=C(O)c1ccccn1	12.2%	–
CC(C)n1nc(C#Cc2ccccc2)c2c(N)ncnc21	19%	–
C=C[C@]1(C)CC[C@@H](C(=C)C)C[C@H]1C(=C)C	7.53%	–
CCCCCCCCOc1ccccc1C(=O)Nc1ccc(C(=O)OCC[N+](C)(CC)CC)cc1	-3.51%	–
COC1=C2C[C@@H](C)C[C@H](OC)[C@H](O)[C@@H](C)/C=C(\C)[C@H](OC(N)=O)[C@@H](OC)/C=C\C=C(/C)C(=O)NC(=CC1=O)C2=O	19.3%	–
O=C(O)c1cc(=O)c2ccccc2o1	-1.55%	–
O=C1CC2(CCCC2)CC(=O)N1CCNCC1COc2ccccc2O1 (centres undefined)	5.51%	–
O=C(O)c1cc([N+](=O)[O-])ccc1NCCCc1ccccc1	109%	–
Nc1n[nH]c2nc3ccccc3nc12	53.6%	–
CCOC(=O)C1CSC(Cc2ccc(OCc3ccc([N+](=O)[O-])cc3)cc2)N1 (centres undefined)	13.2%	–
O=C(NCC1(N2CCN(c3ccccc3)CC2)CCOCC1)c1cccnc1Sc1ccccc1	8.43%	–
CN1CCN2c3c(cccc31)[C@@H]1CN(CCCC(=O)c3ccc(F)cc3)CC[C@@H]12	-3.09%	–
COc1ccc(S(=O)(=O)Nc2c(C)cc(C)cc2C)cc1	-8.52%	–
Cc1cc(O)c(C(=O)N[C@@H](C(=O)N[C@@H]2C(=O)N3C(C(=O)O)=C(CSc4nnnn4C)CS[C@H]23)c2ccc(O)cc2)cn1	29%	–
CC(C)(C)c1cc(NC(=O)Nc2ccc(-c3cn4c(n3)sc3cc(OCCN5CCOCC5)ccc34)cc2)no1	1.57%	–
O=S(=O)(Cc1ccccc1)Nc1ccc(-c2ccc3c(cnn3-c3ccc(F)cc3)c2)c(C(F)(F)F)c1	-8.14%	–
COc1ccc(F)c(F)c1C(=O)c1cnc(NC2CCN(S(C)(=O)=O)CC2)nc1N	-5.57%	–
O=C1c2ccc(Nc3ccc(F)cc3F)cc2CCc2ccc(OC[C@H](O)CO)cc21	24.2%	–
CCCCCCCC(=O)N[C@H](CN1CCCC1)[C@H](O)c1ccc2c(c1)OCCO2	6.2%	–
O=C(O)c1cc(-c2ccc(F)cc2F)ccc1O	60.9%	–
CNCCCOc1cc(F)c(-c2c(Cl)nc3ncnn3c2N[C@@H](C)C(F)(F)F)c(F)c1	9.44%	–
O=C(c1c2ccccc2cc2ccccc12)N1CCC(N2CCC[C@@H](C(=O)N3CCOCC3)C2)CC1	16%	–
C/C(=C\C(=O)Nc1ccccc1C(=O)O)c1ccc2ccccc2c1	27.8%	–

Molecule	inhibition [1]	inhibition [2]
O=C(NC1CC1)c1cc(-c2cccs2)on1	75.4%	–
NS(=O)(=O)c1cc2c(cc1Cl)N=C(CSCc1ccccc1)NS2(=O)=O	78.4%	–
O=C(c1ccc2c(c1)OCO2)N1CCCCC1	21.9%	–
N#Cc1cccc(-c2nc(-c3cccnc3)no2)c1	19.8%	–
O=C(Nc1cccc2cccnc12)c1ccc(N2C(=O)[C@@H]3[C@H](C2=O)[C@@H]2C=C[C@H]3C2)cc1	56.2%	–
CC1(C)CC(=O)C(C2C3=C(CC(C)(C)CC3=O)Oc3ccccc32)C(=O)C1 (centres undefined)	-3.93%	–
N=C(N)NCCC[C@@H](N)C(=O)N[C@@H](CCCNC(=N)N)C(=O)N1CCC[C@H]1C(=O)N1C[C@H](O)C[C@H]1C(=O)NCC(=O)N[C@@H](Cc1cccs1)C(=O)N[C@@H](CO)C(=O)N1Cc2ccccc2C[C@@H]1C(=O)N1[C@H](C(=O)N[C@@H](CCCNC(=N)N)C(=O)O)C[C@@H]2CCCC[C@@H]21	31.7%	–
O=C(O)CCC/C=C\CC1C(O)CC(O)C1/C=C/C(O)COc1cccc(Cl)c1 (racemic)	7.35%	–
O=C(O)Cc1ccc(-c2ccccc2)cc1	10.6%	–
O=C(CCCCCCNC(=O)c1cnc(N(c2ccccc2)c2ccccc2)nc1)NO	101%	–
C[C@H](Nc1cc(-c2cnn(C)c2)cc(Nc2cnccn2)n1)c1ccc(F)cc1	3.96%	–
CNc1ncc2cc(-c3cc(NC(=O)NCCC(C)(C)C)c(F)cc3C)c(C)nc2n1	12.4%	–
NC(=O)c1ccc2[nH]ccc2c1	11.2%	–
Nc1nncs1	6.15%	–
CCOC(=O)c1ccc(OCCC2CCN(c3ccc(C)nn3)CC2)cc1	19.2%	–
CC(=O)NCC(=O)N[C@H](CCC(=O)O)C(=O)O (Ac-Gly-[dE]-OH)	1.3%	–
CCCC(=O)Nc1ncnc2c1ncn2C1O[C@@H]2COP(=O)(O)O[C@H]2[C@H]1OC(=O)CCC (some centres undefined)	3.41%	–
N#C/C(=C\c1ccc(O)c(O)c1)C(=O)NCCCc1ccccc1	88.2%	–
CC(C(=O)O)c1ccc(C(=O)c2cccs2)cc1 (centres undefined)	-7.49%	–
N[C@@H]1CCN(O)C1=O	19.6%	–
Cc1onc(-c2c(Cl)cccc2Cl)c1C(=O)N[C@@H]1C(=O)N([C@@H](C(=O)O)C(C)(C)C)[C@@H]1S	-9.26%	–
CN1CCN(CCCCN2C(=O)CN(/N=C/c3ccc(-c4ccc(Cl)cc4)o3)C2=O)CC1	-7.57%	–
COC(=O)/C=C/c1cc(O)ccc1O	28.1%	–
CSCC[C@H](NC(=O)[C@H](CC(C)C)NC(=O)CNC(=O)[C@H](Cc1ccccc1)NC(=O)[C@H](Cc1ccccc1)NC(=O)[C@H](CCC(N)=O)NC(=O)[C@H](CCC(N)=O)NC(=O)[C@@H]1CCCN1C(=O)[C@H](CCCCN)NC(=O)[C@@H]1CCCN1C(=O)[C@@H](N)CCCN=C(N)N)C(N)=O	37.9%	–
C#Cc1cccc(Nc2ncnc3cc(OCCOC)c(OCCOC)cc23)c1	32.3%	–
Cc1ccc([C@@H]2O[C@H](CO)[C@@H](O)[C@H](O)[C@H]2O)cc1Cc1ccc(-c2ccc(F)cc2)s1	-5.59%	–

Molecule	inhibition [1]	inhibition [2]
CCCCc1nc2ccn(CC(=O)N(C)C)c(=O)c2n1Cc1ccc(-c2ccccc2-c2nnn[nH]2)cc1	0.96%	–
CC(C)(Sc1ccc(CCN(CCCCC2CCCCC2)C(=O)NC2CCCCC2)cc1)C(=O)O	10.4%	–
C1CCN2C[C@H]3C[C@H](CN4CCCC[C@@H]34)[C@H]2C1	30.9%	–
c1ccc(-c2n[nH]c3c2oc2ccccc23)cc1	95%	–
O=C(O)c1cc2ccccc2s1	36%	–
Cc1cc2nc3ccc(N(C)C)cc3[s+]c2cc1N	60.9%	–
CCOc1ccc(C(=O)OCCN(CC)CC)cc1	4.93%	–
Cc1cc(NC(=O)Nc2ccc(F)c(F)c2)n(-c2ccccc2)n1	23.6%	–
CCCCCCCN(CC)CCCC(O)c1ccc(NS(C)(=O)=O)cc1 (centres undefined)	30.4%	–
CCOc1ccccc1C(=O)O	0.84%	–
Cc1c(C)c2c(c(C)c1O)C[C@@](C)(CCC[C@H](C)CCC[C@H](C)CCCC(C)C)OC2	18.1%	–
Cc1ccsc1/C=C/C1=NCCCN1C	1.45%	–
N[C@H](C(=O)O)c1ccc(O)cc1	4.75%	–
Nc1ncnc2nc(-c3ccc(N4CCOCC4)nc3)cc(-c3cccc(Br)c3)c12	19.8%	–
N=C(N)NCCCC(NC(=O)C1CCCN1C(=O)C1CSSCCC(=O)NC(Cc2ccc(O)cc2)C(=O)NC(Cc2ccccc2)C(=O)NC(CCC(N)=O)C(=O)NC(CC(N)=O)C(=O)N1)C(=O)NCC(N)=O (centres undefined)	12.1%	–
CC(=O)Nc1cccc(Nc2ncnc(N3CCC(OCc4ccc(OC(F)(F)F)cc4)CC3)n2)c1C	22.4%	–
C[C@@H]1CN(CC(=O)Nc2ccc3c(c2)Cc2cccc(-c4cc(=O)cc(N5CCOCC5)o4)c2S3)C[C@H](C)O1	61%	–
Cc1ccc(NC(=O)c2cccc(N(C)C)c2)cc1NC(=O)c1ccc(O)cc1	80.4%	–
O=C(NC1CCN(Cc2ccccc2)CC1)c1ccc(I)cc1	21.3%	–
CCCCOc1cc(C(=O)OCCN(CC)CC)ccc1N	16.8%	–
CCC(C)(CN(C)C)OC(=O)c1ccccc1 (centres undefined)	12.2%	–
Cc1ccc(-c2ccc(C)cn2)nc1	100%	–
CCOC(=O)c1ccc(C#Cc2ccc3c(c2)C(C)(C)CCS3)nc1	22.8%	–
C=Cc1cc(O)cc2nc(-c3ccc(O)c(F)c3)oc12	-4.14%	–
CS(=O)(=O)N1CCN(Cc2cc3nc(-c4cccc5[nH]ncc45)nc(N4CCOCC4)c3s2)CC1	11.1%	–
C[C@@H]1O[C@@H](Oc2c(-c3cc(O)c(O)c(O)c3)oc3cc(O)cc(O)c3c2=O)[C@H](O)[C@H](O)[C@H]1O	-6.79%	–

Molecule	inhibition [1]	inhibition [2]
O=C(O)c1ccc2nc(-c3cc(Cl)cc(Cl)c3)oc2c1	76.5%	–
CN1CCC(COc2cnc(-c3cccc(Cn4nc(-c5cccc(C#N)c5)ccc4=O)c3)nc2)CC1	17.5%	–
EUK 134, CHEMBL5308416	–	33.1%
Nc1ncc(Cc2ccc(Br)cc2)s1	12.3%	–
CC(C)(O)c1coc(S(=O)(=O)NC(=O)Nc2c3c(cc4c2CCC4)CCC3)c1	-9.36%	–
CCC(=O)c1cc(-c2ccc(Cl)cc2)n(-c2ccc(S(N)(=O)=O)cc2)c1C	23.3%	–
O=[N+]([O-])c1cnc(Sc2nnc(O)n2-c2ccc3c(c2)OCCO3)s1	11.2%	–
Oc1ccc(/C=C/c2cc(O)cc(O)c2)cc1	97%	–
Cc1cc(C)c(N(Cc2ccccc2)S(=O)(=O)c2ccc(OCCNC(=O)c3cc4ccccc4o3)cc2)c(C(=O)NO)c1	71.8%	–
CCOC(=O)c1ccc(N2NC(=O)/C(=C/c3ccc([N+](=O)[O-])o3)C2=O)cc1	66.9%	–
CCS(=O)(=O)c1cccc(-c2cc(C(=O)NC3CCN(C)CC3)c(C)c3[nH]c4ncc(C)cc4c23)c1	12.4%	–
CCn1c(=O)/c(=C2\Sc3ccccc3N2C)s/c1=C\c1cccc[n+]1CC	3.58%	–
CC(=O)SCC(Cc1ccccc1)C(=O)NCC(=O)OCc1ccccc1 (centres undefined)	3.61%	–
CCC(CC)(NC(=O)C(C)C)C(=O)N[C@@H](CCCNC(=N)N)C(=O)NC1(C(=O)NC(c2ccc(F)cc2)c2ccc(F)cc2)CCCC1	22%	–
C[C@@H]1CCO[C@H]2Cn3cc(C(=O)NCc4ccc(F)cc4F)c(=O)c(O)c3C(=O)N12	-3.66%	–
CC(N)(C(=O)O)c1ccc(-c2nnn[nH]2)cc1 (centres undefined)	-2%	–
CC(C)C[C@H](NC(=O)N1CCCCCC1)C(=O)N[C@H](Cc1cn(C)c2ccccc12)C(=O)N[C@H](Cc1ccccn1)C(=O)O	-8.82%	–
CNC(=O)c1ccc(C)c(-n2c(C)cc(OCc3ccc(F)cc3F)c(Br)c2=O)c1	72.6%	–
Nc1ncnc2c1nc(Br)n2[C@@H]1O[C@@H]2COP(=O)(O)O[C@H]2[C@H]1O	4.67%	–
N#Cc1ncccn1	-1.21%	–
CONC(=N)c1ccc(-c2ccc(-c3ccc(C(=N)NOC)cc3)o2)cc1	28.6%	–
CN(CC[C@@H](Oc1ccc(-c2ccccc2)cc1)c1ccc(F)cc1)CC(=O)O	-3.28%	–
CN1CCN(c2ccc(-c3cccc(CN4CCOCC4)c3)cc2NC(=O)c2c[nH]c(=O)cc2C(F)(F)F)CC1	19.4%	–
Cc1nc2c(OCc3ccccc3)cccn2c1CC#N	76.9%	–
NCCCC(N)C(=O)O (centres undefined)	-5.26%	–
CC(C)C[C@H](NC(=O)[C@H](CCc1ccccc1)NC(=O)CN1CCOCC1)C(=O)N[C@@H](Cc1ccccc1)C(=O)N[C@@H](CC(C)C)C(=O)[C@@]1(C)CO1	0.65%	–
